# Data: PubChem BioAssay (NCATS)
# Records with an inconclusive call do not appear. Entries that show only a call come without a potency. Activity calls are given as the source filed them. Calls follow the shape of the dose curve; as a rule, active = well fitted inhibition curve with a large enough effect; inconclusive = small, poorly fitted or top-dose-only effect; inactive = flat fitted curve, though single readings scatter.
# Tested on: CP260
# Assay: qHTS profiling for inhibitors of Plasmodium falciparum proliferation (AID 504749); also: nearly all actives have a fitted effect of over 60% in size
# Settings: P. falciparum in erythrocytes, SYBR Green DNA, 72 h; series mostly up to 28.7 µM
# Procedure, shortened: (§1)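 SYBR Green fluorescence of parasite DNA, read after lysis and overnight dark incubation, measured growth over 72 h in erythrocyte culture at 0.3% parasitemia and 2.5% hematocrit. Data normalised to DMSO and 0.29 uM artemisinin, with plate-drift correction.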
# Potency is read from the fitted curve at half-maximal effect.
row,SMILES,Potency
1,CCCN1CCC[C@H](c2cccc(O)c2)C1,inactive
2,C[C@]12CCC(=O)C(O)=C1CC[C@@H]1[C@H]3CCC(=O)[C@@]3(C)CC[C@@H]12,inactive
3,O=C(O)COc1ccccc1,inactive
4,O=[N+]([O-])c1ccc([As](=O)(O)O)cc1,7.08 µM (active)
5,O=C(O)C(Cl)Cl,inactive
6,Cc1cc(O)ccc1Cl,inactive
7,CC(=O)OCC1=C(C(=O)O)N2C(=O)[C@@H](N)[C@@H]2SC1,inactive
8,COC(=O)[C@@H](N)CCCN=C(N)N[N+](=O)[O-],inactive
9,CN1C2CCC1CC(OC(=O)c1cc(Cl)cc(Cl)c1)C2 (configuration not stated),inactive
10,CCCCCCCCCCCCCCCC[N+](C)(C)C,5.62 µM (active)
11,CCCCc1ccc(C(=O)O)nc1,inactive
12,Cc1ccc(Cl)c(O)c1,inactive
13,CC(C)NC(C)Cc1ccc(I)cc1 (configuration not stated),inactive
14,CC(=O)[O][Hg][c]1ccccc1,3.98 µM (active)
15,C=CCN1CC[C@]23CCCCC2[C@H]1Cc1ccc(O)cc13 (some centres not stated),inactive
16,NC(=O)CN1CC(O)CC1=O (configuration not stated),inactive
17,C1CCC(NC2CCCCC2)CC1,inactive
18,C#CC1(O)CCC2C3CCC4=CC(=O)CCC4(C)C3CCC21C (configuration not stated),inactive
19,CC[N+]1(CCOC(=O)C(O)(c2ccccc2)c2ccccc2)CCCCC1,inactive
20,CCCCCCCCCC(CC)c1ccc(S(=O)(=O)O)cc1 (configuration not stated),inactive
21,NC1=NC(=O)N2CC12 (configuration not stated),10 µM (active)

# Tested on: CP262
# Assay: as above
# Settings: P. falciparum in erythrocytes, SYBR Green DNA, 72 h; series mostly up to 28.7 µM
# Procedure, shortened: as §1
row,SMILES,Potency
1,CCCN1CCC[C@H](c2cccc(O)c2)C1,inactive
2,C[C@]12CCC(=O)C(O)=C1CC[C@@H]1[C@H]3CCC(=O)[C@@]3(C)CC[C@@H]12,inactive
3,O=C(O)COc1ccccc1,inactive
4,O=[N+]([O-])c1ccc([As](=O)(O)O)cc1,8.49 µM (active)
5,COC(C)(C)CCCC(C)C/C=C/C(C)=C/C(=O)OC(C)C (configuration not stated),inactive
6,O=C(O)C(Cl)Cl,inactive
7,Cc1cc(O)ccc1Cl,inactive
8,CC(=O)OCC1=C(C(=O)O)N2C(=O)[C@@H](N)[C@@H]2SC1,inactive
9,COC(=O)[C@@H](N)CCCN=C(N)N[N+](=O)[O-],inactive
10,c1ccc(C2(c3ccccc3)CC2C2=NCCN2)cc1 (configuration not stated),inactive
11,CN1C2CCC1CC(OC(=O)c1cc(Cl)cc(Cl)c1)C2 (configuration not stated),inactive
12,CCCCc1ccc(C(=O)O)nc1,inactive
13,Cc1ccc(Cl)c(O)c1,inactive
14,CC(C)NC(C)Cc1ccc(I)cc1 (configuration not stated),inactive
15,COC(=O)c1cncn1C(C)c1ccccc1 (configuration not stated),inactive
16,C=CCN1CC[C@]23CCCCC2[C@H]1Cc1ccc(O)cc13 (some centres not stated),inactive
17,NC(=O)CN1CC(O)CC1=O (configuration not stated),inactive
18,C1CCC(NC2CCCCC2)CC1,inactive
19,C#CC1(O)CCC2C3CCC4=CC(=O)CCC4(C)C3CCC21C (configuration not stated),inactive
20,CC[N+]1(CCOC(=O)C(O)(c2ccccc2)c2ccccc2)CCCCC1,inactive
21,CCCCCCCCCC(CC)c1ccc(S(=O)(=O)O)cc1 (configuration not stated),inactive

# Tested on: CP265
# Assay: as above
# Settings: P. falciparum in erythrocytes, SYBR Green DNA, 72 h; series mostly up to 28.7 µM
# Procedure, shortened: as §1
row,SMILES,Potency
1,CCCN1CCC[C@H](c2cccc(O)c2)C1,inactive
2,O=C(O)COc1ccccc1,inactive
3,O=[N+]([O-])c1ccc([As](=O)(O)O)cc1,10 µM (active)
4,COC(C)(C)CCCC(C)C/C=C/C(C)=C/C(=O)OC(C)C (configuration not stated),11.2 µM (active)
5,O=C(O)C(Cl)Cl,inactive
6,Cc1cc(O)ccc1Cl,inactive
7,CN(C)[C@@H]1C(=O)C(C(N)=O)=C(O)[C@@]2(O)C(=O)C3=C(O)c4c(O)cccc4[C@@](C)(O)[C@H]3[C@H](O)[C@@H]12,inactive
8,COC(=O)[C@@H](N)CCCN=C(N)N[N+](=O)[O-],inactive
9,c1ccc(C2(c3ccccc3)CC2C2=NCCN2)cc1 (configuration not stated),inactive
10,CN1C2CCC1CC(OC(=O)c1cc(Cl)cc(Cl)c1)C2 (configuration not stated),inactive
11,CCCCCCCCCCCCCCCC[N+](C)(C)C,11.2 µM (active)
12,CCCCc1ccc(C(=O)O)nc1,inactive
13,Cc1ccc(Cl)c(O)c1,inactive
14,CC(C)NC(C)Cc1ccc(I)cc1 (configuration not stated),inactive
15,CC(=O)[O][Hg][c]1ccccc1,8.91 µM (active)
16,C=CCN1CC[C@]23CCCCC2[C@H]1Cc1ccc(O)cc13 (some centres not stated),inactive
17,NC(=O)CN1CC(O)CC1=O (configuration not stated),inactive
18,C1CCC(NC2CCCCC2)CC1,inactive
19,C#CC1(O)CCC2C3CCC4=CC(=O)CCC4(C)C3CCC21C (configuration not stated),inactive
20,CC[N+]1(CCOC(=O)C(O)(c2ccccc2)c2ccccc2)CCCCC1,inactive
21,CCCCCCCCCC(CC)c1ccc(S(=O)(=O)O)cc1 (configuration not stated),inactive

# Tested on: CP266
# Assay: as above
# Settings: P. falciparum in erythrocytes, SYBR Green DNA, 72 h; series mostly up to 28.7 µM
# Procedure, shortened: as §1
row,SMILES,outcome
1,CCCN1CCC[C@H](c2cccc(O)c2)C1,inactive
2,C[C@]12CCC(=O)C(O)=C1CC[C@@H]1[C@H]3CCC(=O)[C@@]3(C)CC[C@@H]12,inactive
3,O=C(O)COc1ccccc1,inactive
4,O=C(O)C(Cl)Cl,inactive
5,Cc1cc(O)ccc1Cl,inactive
6,CN(C)[C@@H]1C(=O)C(C(N)=O)=C(O)[C@@]2(O)C(=O)C3=C(O)c4c(O)cccc4[C@@](C)(O)[C@H]3[C@H](O)[C@@H]12,inactive
7,CC(=O)OCC1=C(C(=O)O)N2C(=O)[C@@H](N)[C@@H]2SC1,inactive
8,COC(=O)[C@@H](N)CCCN=C(N)N[N+](=O)[O-],inactive
9,CN1C2CCC1CC(OC(=O)c1cc(Cl)cc(Cl)c1)C2 (configuration not stated),inactive
10,CCCCc1ccc(C(=O)O)nc1,inactive
11,Cc1ccc(Cl)c(O)c1,inactive
12,CC(C)NC(C)Cc1ccc(I)cc1 (configuration not stated),inactive
13,COC(=O)c1cncn1C(C)c1ccccc1 (configuration not stated),inactive
14,C=CCN1CC[C@]23CCCCC2[C@H]1Cc1ccc(O)cc13 (some centres not stated),inactive
15,NC(=O)CN1CC(O)CC1=O (configuration not stated),inactive
16,C1CCC(NC2CCCCC2)CC1,inactive
17,C#CC1(O)CCC2C3CCC4=CC(=O)CCC4(C)C3CCC21C (configuration not stated),inactive
18,CC[N+]1(CCOC(=O)C(O)(c2ccccc2)c2ccccc2)CCCCC1,inactive
19,NC1=NC(=O)N2CC12 (configuration not stated),inactive
